AmpC no deterg: inhibitors of E. coli AmpC beta-lactamase without detergent. AmpC nitrocefin hydrolysis, absorbance 480 nm, 0.0001% Triton. AID 485341. actives 0.52% (n = 330,000). Potency, µM (top dose mostly 57.1 µM), hits mostly inhibitors; further: nearly all actives have a fitted effect of over 20% in size
Target sequence (P00811 whole entry, looked up): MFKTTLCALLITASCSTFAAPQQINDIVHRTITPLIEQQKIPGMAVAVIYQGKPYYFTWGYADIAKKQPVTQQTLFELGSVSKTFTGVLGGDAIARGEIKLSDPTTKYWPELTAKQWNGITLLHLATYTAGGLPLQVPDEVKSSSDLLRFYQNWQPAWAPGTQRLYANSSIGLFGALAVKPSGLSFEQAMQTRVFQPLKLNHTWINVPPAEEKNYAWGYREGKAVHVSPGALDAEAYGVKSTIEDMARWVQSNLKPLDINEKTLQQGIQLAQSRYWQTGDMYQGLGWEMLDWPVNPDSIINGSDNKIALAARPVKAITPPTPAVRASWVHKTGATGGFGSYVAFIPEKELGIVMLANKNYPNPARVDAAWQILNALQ
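20 mM phosphate pH 7.0 + 0.01% (detergent screen) or 0.0001% Triton X-100; 5.3 nM AmpC reagent; cpd preinc 15 min RT; nitrocefin (800 uM stock) to start; A480 q20 s × 4 min; Activity was normalised to no-enzyme and no-compound control wells.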
NS1 inh: influenza NS1 inhibition | AID 2326 | Potency, µM (titrated, usually from 46.1 µM) | actives 0.4% (n = 270,000); calls by dose curve; further: actives are rising curves; nearly all actives have a fitted effect of over 50% in size
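Growth recovery, yeast-based: influenza A NS1 expressed in S. cerevisiae causes slow growth, and suppressors are detected by OD600. The parent strain without NS1 is used as positive control.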
CHX counter: counter-screen hit for Shiga toxin inhibitors, cycloheximide. cell reporter, cycloheximide protein synthesis inhibition counterscreen. max response, %. actives 12% (n = 300,000); in the data active means max response mostly above about 13%, no sharp cut-off; inactive means mostly below about 14%; further: read at 38.3 µM for the half of the compounds with a filed dose
Shiga inhibitor: blocks Shiga toxin action in Vero cells; Vero cells, Shiga toxin protein synthesis inhibition reporter; inhibition, % at 38.7 µM; actives 9.2% (n = 290,000); AID 2315; in the data active means inhibition mostly above about 28%, no sharp cut-off; inactive means mostly below about 43%
AmpC detergent: AmpC beta-lactamase inhibition with detergent present; actives 0.041% (n = 370,000); Potency, µM (top dose mostly 114 µM), actives largely listed as inhibitors; AID 485294; P00811; AmpC hydrolysis of nitrocefin, absorbance 480 nm, 0.01% Triton; further: nearly all actives have a fitted effect of over 25% in size
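20 mM phosphate pH 7.0 + 0.01% (detergent screen) or 0.0001% Triton X-100; 5.3 nM AmpC reagent; cpd preinc 15 min RT; nitrocefin (800 uM stock) to start; A480 q20 s × 4 min; Activity was normalised to no-enzyme and no-compound control wells.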
Numbers stand for hits; n = inactive; u = inconclusive; x = not tested or not shown; + = active, no number; ! = repeats disagree; [ ] = another dose, or the depositor's remark. The full list was thinned out, with hits kept by preference. Unless noted, the call rests on the fitted dose curve; in most records, active means well fitted curve in the direction sought with a large enough effect; inconclusive means small, poorly fitted or top-dose-only effect, or another doubt; inactive means no such curve, though single readings can be large; an effect the other way counts as inactive or inconclusive.

SMILES	AmpC no deterg	NS1 inh	CHX counter	Shiga inhibitor	AmpC detergent
Cc1ccc(CCNC(=O)c2cn(C)c3ccc(S(=O)(=O)N4CCCCC4)cc3c2=O)cc1	x	x	x	x	n
Cc1ccc(OCC(=O)Nc2ccccc2F)cc1C	n	n	36.2	81.3	n
O=C(Nc1ccc2c(c1)N(C1CCCC1)C(=O)c1ccccc1S2)c1ccccc1	x	x	x	x	n
Cc1ccc(-c2csc(NC(=S)NC(=O)c3ccco3)n2)cc1	n	n	n	n	n
COC(=O)c1ccsc1NC(=O)CCS(=O)(=O)c1ccc(Cl)cc1	n	x	x	x	n
O=S1(=O)C=C(Oc2ccc(F)cc2)c2ccccc21	n	n	11	27	n
Nc1ncnc2c1ncn2[C@@H]1O[C@H](CNC(=O)[C@@H](N)CO)[C@@H](O)[C@H]1O	n	x	x	x	x
C(=C\c1ccccn1)/c1cccnc1	n	n	21.2	66.7	n
NS(=O)(=O)c1ccc(N/N=C/C=C/c2ccccc2[N+](=O)[O-])cc1	n	n	36.7	79.9	n
CC1(C)CSC(=NCc2ccccc2)N1	n	n	n	n	n
Cc1ccc2[nH]c3c(=O)n(N)c(C)nc3c2c1	n	x	16.7	n	n
Cc1[nH]c2ccc(CNS(=O)(=O)c3ccc(S(=O)(=O)N4CCOCC4)cc3)cc2c1C	n	n	n	n	n
C/C(=N\NC(=O)c1ccc(O)cc1O)c1cccnc1	n	n	39.7	72.8	n
Cc1ccc(C(=O)Nc2c(C)nc3ccccn3c2=O)cc1	x	x	x	x	n
Clc1ccc2nc3c4ccccc4cnn3c2c1	n	n	61.8	117.0	n
O=C(N/N=C/c1ccc2c(c1)OCO2)C(=O)Nc1cccc(Cl)c1	n	n	16	65	n
Cc1c(Br)c([N+](=O)[O-])nn1C(C)C(=O)N1CCc2ccccc2C1 (stereo not given)	n	n	27	30	n
COc1cccc(-c2noc(CCC(=O)Nc3cccnc3)n2)c1	n	n	24.6	n	u
CCOc1ccc(-c2nnn(CC(=O)NCc3ccc(F)cc3)n2)cc1OCC	n	n	n	n	u
COc1ccc(C(=O)CSc2nncn2C)cc1	n	n	n	n	n
Cc1c(C(=O)Nc2nc(-c3ccccn3)cs2)oc2ccccc12	n	x	x	x	n
CC1CCN(C(=O)CSc2nnc(-c3ccccc3F)o2)CC1	n	n	n	56	n
CCC(C)(C)NC(=O)COc1ccc(C(=O)c2ccccc2)cc1	n	x	22	n	n
O=C(Nc1ccc(F)cc1)c1ccc(NC(=O)C2CCCO2)cc1 (stereo not given)	n	n	21	73	n
COC(=O)c1cccc(Nc2ncnc3ccc(C)cc23)c1	n	n	n	n	n
SMILES	AmpC no deterg	NS1 inh	CHX counter	Shiga inhibitor	AmpC detergent
Cc1ccc(N/N=C(\C#N)C(=N)N2CCCCCC2)cc1	n	x	37.3	94.0	n
Cc1cccc(N2CCN(c3ncnc4onc(C)c34)CC2C)c1 (stereo not given)	x	x	x	x	n
COc1cccc(NC(=O)CSc2nc3ccccc3nc2N2CCOCC2)c1	n	n	24!	n	n
CCCCc1nn2c(=O)cc(COC(=O)c3ccccc3NC(=O)c3cccs3)nc2s1	x	x	x	x	n
CCc1ccccc1NC(=S)N(CCCN1CCOCC1)Cc1cccs1	n	n	n	n	n
CC(=O)Nc1ccc(NC(=O)c2cc(-c3cc(C)cc(C)c3O)n[nH]2)cc1	n	u	23	n	n
CCCC(=O)Nc1cc(C)c(NC(=O)c2ccccn2)cn1	n	n	28.1	85.8	n
COc1cc(CN2CCN(Cc3cccc(OC)c3OC)CC2)cc(OC)c1	n	n	n	n	n
CC(C)CNC(=O)N1[C@H](c2cccs2)[C@@H](C)C(=O)[C@@H](C)[C@@H]1c1cccs1	x	x	x	x	n
Oc1ccccc1/C=N/N1CCN(c2ccccn2)CC1	n	n	37	90	n
CN(C)C(=O)Oc1ccc2ccccc2c1Cl	n	n	30	n	n
Cc1c(C(N)=O)sc2nc(-c3ccccc3)cn12	n	n	36.4	86.7	n
COc1ccc(C(=O)NCc2cc3ccccc3n2C)cc1	n	n	29	x	n
CCCn1nnc(NC(=O)c2cccc(Cl)c2)n1	n	n	n	n	n
N#Cc1ccccc1OCC(=O)NCCNC(=O)COc1ccccc1C#N	n	x	x	x	n
O=C(COC(=O)c1ccco1)NCC1CCCCC1	n	x	x	x	n
COc1ccc(C(=O)N/N=C(\C)CC(=O)Nc2ccc3ccccc3c2)c(OC)c1	n	n	13	n	u
O=C(c1cc(-c2ccccc2)nc2ccccc12)N1CCCc2ccccc21	n	n	n	n	n
CC/C(=N\NC(=O)c1ccncc1)C12CC3CC(CC(C3)C1)C2	n	n	n	n	n
Cc1c(NC(=O)C2Cc3ccccc3CN2C(=O)c2ccco2)c(=O)n(-c2ccccc2)n1C (stereo not given)	n	n	n	n	n
COc1ccccc1OCc1cc(C(=O)N(C)CCC2CCCCO2)no1 (stereo not given)	n	n	58.6	126.3	n
O=C(CCN1CCc2ccccc2C(c2ccccc2)C1)c1ccc2c(c1)OCCO2 (stereo not given)	n	n	19.0	n	n
O=C(N/N=C/c1sc(=O)n(Cc2ccc(Br)cc2)c1Cl)c1ccco1	n	n	22.3	n	n
CCOC(=O)CC(=O)CSc1nc2cc(C)ccc2cc1C	n	n	n	n	n
Cc1oc2cc3oc(=O)c(CC(=O)N[C@H](C(=O)N[C@@H](C(=O)O)c4ccccc4)C(C)C)c(C)c3cc2c1C	n	n	n	n	u
SMILES	AmpC no deterg	NS1 inh	CHX counter	Shiga inhibitor	AmpC detergent
Fc1ccccc1CNc1ccc(Cl)cc1	n	n	28	50	u
N#Cc1ccccc1CSc1ccccn1	u	n	n	n	u
CN(CC(=O)N1CCN(c2ncccn2)CC1)S(=O)(=O)c1ccc(Cl)cc1	n	x	21	n	n
C=CCNc1oc(-c2ccc(Cl)cc2)nc1C#N	n	x	x	x	x
Clc1ccc(C2=Nc3cc(Cl)ccc3OC2)cc1	n[2.29 µM]	n	27	60	n
CCCCn1c(SCc2nnc(-c3ccccc3)o2)nc2c1c(=O)n(C)c(=O)n2C	n	n	24	n	n
CCOc1cccc(C(=O)NC(=S)Nc2cccc(C)c2)c1	n	n	n	65	n
CCCNC(=O)C(=O)NCCC1=CCCCC1	n	n	n	n	u
CN(C)S(=O)(=O)c1cccc(-c2cn3ccccc3n2)c1	n	n	n	n	n
O=C(c1cc([N+](=O)[O-])ccc1N1CCOCC1)N1CCCC1	n	n	n	n	n
COc1ccc(/C=N/Nc2nnc(C)n2N)cc1OC(C)=O	n	n	12	n	n
CCN1CCN(C(=O)c2c(C)nn(-c3ccc(F)cc3)c2-n2cccc2)CC1	x	x	x	x	n
Cc1ccc(/C=C/C(=O)Nc2ncc(C)s2)o1	n	n	47	69	n
O=C1C2C(c3ccccc3)CC=CC2C(c2ccc(C(F)(F)F)cc2)N1Cc1ccccc1 (stereo not given)	x	x	n	n	x
Cc1ccc(-n2nc3ccc(N)cc3n2)cc1C	n	u	44	x	n
COc1cc(C2CC(=O)Nc3cc4c(cc32)OCCO4)cc(OC)c1O (stereo not given)	x	x	x	x	n
O=C(CCc1ccccc1)NNC(=O)Nc1cccc(Cl)c1	n	n	16.8	n	u
O=C(N/N=C/c1cccc2ccccc12)c1cccnc1	n	n	29	39	n
O=C(CNC(=O)c1ccc2c(c1)OCO2)NCCOc1ccc(Cl)cc1	n	x	x	x	x

Screens (PubChem BioAssay)
